In the supplement of paper PMC11219838:

What follows are compounds tested on Meloidogyne hapla J2 (assay: proportion of mobile M. hapla J2 relative to DMSO control (fraction of DMSO control); higher = more viable, less nematicidal, active = 0.7 or less). Conditions: 60 µM; 5 days; temperature: 20 °C.
Procedure: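 DODA library (846 commercial 1,3,4- and 1,2,4-oxadiazole compounds plus commercial nematicide controls) screened at a single dose of 60 µM (0.6% DMSO) in 96-well plates, two biological replicates. Read-outs: C. elegans N2 L1 survival/reproduction score at day 6, 20 °C (0: 0-10 worms, 1: 11-20, 2: 21-50, 3: >50, 4: overgrown/starved). C. elegans daf-2 dauer, D. dipsaci and M. hapla J2 mobility at day 5, 20 °C, and P. penetrans mobility at day 5, 20 °C, each relative to DMSO controls. M. hapla egg hatching at day 12, 25 °C, relative to the mean of 8 DMSO wells on the same plate.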

SMILES | proportion of mobile M. hapla J2
Cc1cc(Br)ccc1OCc1nc(-c2cccnc2)no1 | 1.05 (inactive)
CCc1cccc(C)c1NC(=O)CSc1nnc(-c2ccccc2)o1 | 1.04 (inactive)
Clc1cccc(-c2nc(-c3ccccc3Cl)no2)c1 | 0.991 (inactive)
Cc1cc(OCc2nc(-c3ccccn3)no2)ccc1Br | 0.937 (inactive)
Brc1ccc(-c2noc(COc3ccccc3)n2)cc1 | 0.602 (active)
O=C(CSc1nnc(-c2ccc(Br)cc2)o1)Nc1nccs1 | 1.01 (inactive)
CCn1c(SCc2nnc(-c3ccccc3)o2)nnc1-c1ccco1 | 0.948 (inactive)
Ic1ccc(OCc2nc(-c3ccncc3)no2)cc1 | 1.01 (inactive)
Cc1cc(C)cc(-c2nc(-c3ccc(Cl)cc3)no2)c1 | 0.938 (inactive)
Clc1cccc(OCc2nc(-c3ccncc3)no2)c1 | 0.85 (inactive)
COc1ccc(-c2nnc(SCC(=O)Nc3ccc(Cl)cc3Cl)o2)cc1 | 0.976 (inactive)
COc1ccc(Br)cc1-c1noc(-c2ccncc2)n1 | 0.759 (inactive)
Cc1ccc(-c2nc(-c3ccccc3)no2)cc1Cl | 0.996 (inactive)
COc1cccc(-c2noc(COc3ccccc3Cl)n2)c1 | 0.998 (inactive)
N#Cc1ccc(CSc2nnc(-c3ccccc3)o2)cc1 | 0.798 (inactive)
COc1ccccc1-c1nc(-c2ccccc2Cl)no1 | 0.899 (inactive)
Cc1ccc(-c2nc(-c3ccc(C(F)(F)F)cc3)no2)cc1 | 0.952 (inactive)
COc1ccc(-c2nnc(SCC(=O)Nc3cc(Cl)ccc3C)o2)cc1 | 0.904 (inactive)
CC(=O)Nc1ccc(C(=O)CSc2nnc(-c3cccc(Br)c3)o2)cc1 | 1.01 (inactive)
c1ccc(-c2noc(COc3ccc4c(c3)CCCC4)n2)cc1 | 0.923 (inactive)

SMILES | proportion of mobile M. hapla J2
Fc1ccc(OCc2nc(-c3ccc(Cl)cc3)no2)cc1 | 1.1 (inactive)
CC(C)(C)C(=O)CSc1nnc(-c2ccc(Cl)cc2Cl)o1 | 0.873 (inactive)
Cc1ccc(NC(=O)CSc2nnc(-c3ccccc3)o2)c(C)c1 | 0.951 (inactive)
Cc1cnc(NC(=O)CSc2nnc(-c3cccc(Cl)c3)o2)s1 | 0.97 (inactive)
CCn1c(C)cc(C(=O)CSc2nnc(-c3ccccc3)o2)c1C | 0.962 (inactive)
O=C(CSc1nnc(-c2ccco2)o1)Nc1cccc2ccccc12 | 0.956 (inactive)
c1ccc(-c2noc(CSc3nc4ccccc4[nH]3)n2)cc1 | 1.05 (inactive)
Clc1ccc(CSc2nnc(-c3ccc(Cl)cc3)o2)cc1 | 0.914 (inactive)
CCOc1ccccc1-c1nc(-c2ccc(F)cc2)no1 | 1.06 (inactive)
O=C(CSc1nnc(-c2ccccc2Cl)o1)Nc1ccc(Br)cn1 | 0.851 (inactive)
Cc1ccc(-c2noc(COc3cc(C)cc(C)c3)n2)cc1 | 1.02 (inactive)
Cc1cccc(-c2noc(COc3ccc(Cl)cc3)n2)c1 | 1.04 (inactive)
Clc1ccc(OCc2nc(-c3ccccc3)no2)c(Br)c1 | 1.02 (inactive)
COc1ccccc1OCc1nc(-c2ccccc2)no1 | 0.973 (inactive)
COc1cccc(-c2noc(COc3cccc(C)c3)n2)c1 | 0.995 (inactive)
O=C(CSc1nnc(-c2cccc(Br)c2)o1)c1ccccc1 | 1.02 (inactive)
Cc1ccc(-c2nc(C3CCCCC3)no2)cc1 | 1.01 (inactive)
CCOc1cc(-c2nc(-c3ccc(OC)cc3)no2)cc(OCC)c1OCC | 0.998 (inactive)
Cc1cc(OCc2nc(-c3cccnc3)no2)c(C)cc1Br | 0.771 (inactive)
CC(=O)Nc1ccc(-c2nnc(SCc3ccccc3)o2)cc1 | 0.954 (inactive)
